Compounds with a hit are over-represented: about 2.5% of the library has one in this group of screens.
Pol iota inh – inhibitors of human DNA polymerase iota; Q9UNA4; Pol iota fluorescent replication assay, 10 min; Potency, µM (doses to about 115 µM), for inactives: top-dose activity, negative = inhibition, actives largely listed as inhibitors; 390,000 tested, 1% active
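Pol iota at 10 nM preincubated 15 min with compounds at room temperature; reaction started with fluorescent substrate, 50 nM final. Fluorescence read kinetically at 0 and 10 min; buffer-only wells as negative control.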
L3MBTL1 inh – blocks human L3MBTL1; Q9Y468; AlphaScreen L3MBTL1–H3K9me1 peptide binding; Potency, µM (series often up to 57.1 µM), without a hit: at the highest dose activity, negative = inhibition, most hits filed as inhibitors; 230,000 tested, 0.66% active; AID 485360; note: % is set by controls: 0 for no effect and ±100 for the full control effect; nearly all actives have a fitted effect of over 60% in size
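Read-out is AlphaScreen signal from streptavidin donor and nickel chelate acceptor beads (10 ug/mL final each) bridging L3MBTL1 (50 nM) and biotinylated K9-monomethylated H3(1-15) peptide (75 nM), after 30 min compound exposure at room temperature.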
APE1 inh – blocks human APE1 abasic DNA cleavage. P27695. recombinant APE1, TAMRA/BHQ-2 abasic DNA cleavage fluorescence. Potency, µM (doses to about 65.8 µM), for the others: at the top dose activity change, negative = inhibition, most hits filed as inhibitors. 350,000 tested, 0.35% active. AID 2517;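 note: plate controls were vehicle for no effect and reference inhibitor for full effect; nearly all actives have a fitted effect of over 55% in size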
Target sequence (P27695 whole entry, looked up): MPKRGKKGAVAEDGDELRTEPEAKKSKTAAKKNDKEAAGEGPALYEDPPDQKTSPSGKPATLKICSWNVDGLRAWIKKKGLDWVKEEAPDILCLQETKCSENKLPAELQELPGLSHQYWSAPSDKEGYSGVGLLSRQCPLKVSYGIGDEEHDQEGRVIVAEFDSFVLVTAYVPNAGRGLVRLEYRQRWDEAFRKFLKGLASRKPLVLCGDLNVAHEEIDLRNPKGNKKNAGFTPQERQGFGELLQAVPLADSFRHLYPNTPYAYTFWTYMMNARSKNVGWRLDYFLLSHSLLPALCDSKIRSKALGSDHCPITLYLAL
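Step 1: APE1 (0.75 nM) with compound, 15 min RT. Step 2: add 50 nM fluorophore/quencher THF duplex. Step 3: three fluorescence reads 60 s apart (525/598 nm); read 3 minus read 1 = reaction progress.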
Pol beta inh – inhibitors of human DNA polymerase beta | P06746 | Pol beta primer extension/strand displacement, fluorescence kinetic | Potency, µM (titrated, usually from 114 µM), without a hit: at the highest dose activity change, negative = inhibition, hits mostly inhibitors | 340,000 tested, 1.3% active | AID 485314; note: % is set by controls: 0 for no effect and ±100 for the full control effect
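Enzyme-only controls used 10 nM Pol beta; buffer lacking enzyme served as negative control. Compound preincubated 15 min, then 50 nM substrate added; 0 and 10 min reads at room temperature.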
Pol eta inh-1 – blocks human DNA polymerase eta activity. Q9Y253. recombinant Pol eta, fluorescent DNA replication assay. Potency, µM (series often up to 114 µM), without a hit: top-dose activity change, negative = inhibition, actives largely listed as inhibitors. 390,000 tested, 1.2% active. AID 588591; note: % is set by controls: 0 for no effect and ±100 for the full control effect
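Pol eta (10 nM) was preincubated with compounds for 15 min at room temperature, after which fluorescent replication substrate (50 nM final) was added to start the reaction. Fluorescence was read kinetically at 0 and 10 min.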
Pol kappa inh-1 – inhibitors of human DNA polymerase kappa; Potency, µM (highest dose often 107 µM), inactives show at the highest dose activity, negative = inhibition, most hits filed as inhibitors; purified Pol kappa, fluorescent DNA synthesis assay, 10 min; 400,000 tested, 0.53% active; note: % is set by controls: 0 for no effect and ±100 for the full control effect
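First, compounds were pin-transferred onto 10 nM Pol kappa. After 15 min at room temperature, substrate was added to 50 nM final. Fluorescence was then measured kinetically at 0 and 10 min.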
TbPGK inh – TbPGK inhibition, hit validation; shares compounds with Pol kappa inh-1; TbPGK coupled GAPDH assay, Kinase-Glo luminescence; Potency, µM (series often up to 57.5 µM), for the others: top-dose activity change, negative = inhibition, usual class: inhibitors; 500 tested, 79% active; AID 686980; note: % is set by controls: 0 for no effect and ±100 for the full control effect; nearly all actives have a fitted effect of over 65% in size
Pol iota confirm – Human Pol iota inhibitor confirmatory assay; shares compounds with Pol kappa inh-1; Pol iota primer extension, TAMRA/BHQ fluorescence; Potency, µM, hits mostly inhibitors; 1,500 tested, 77% active
Pol kappa inh-2 – confirmation of human DNA polymerase kappa inhibitors; purified Pol-kappa, fluorescent strand-displacement substrate; 920 tested, 76% active; shares compounds with Pol eta inh-1; Potency, µM, most hits filed as inhibitors
Pol eta inh-2 – confirmation of human DNA polymerase eta inhibitors | Potency, µM, usual class: inhibitors | AID 720502 | shares compounds with Pol eta inh-1 | Pol eta primer extension, TAMRA/BHQ fluorescence, 10 min | 2,600 tested, 64% active
An asterisk follows results filed as active; ? = inconclusive; . = not tested or not shown; [ ] = another dose, or the depositor's remark. Calls come from the whole dose curve; as a rule, active = well fitted curve in the direction sought with a large enough effect; inconclusive = small, poorly fitted or top-dose-only effect, or another doubt; inactive = no such curve, though single readings can be large; an effect the other way counts as inactive or inconclusive. Potency is the fitted concentration of half-maximal effect.

SMILES | Pol iota inh | L3MBTL1 inh | APE1 inh | Pol beta inh | Pol eta inh-1 | Pol kappa inh-1 | Pol iota confirm | Pol eta inh-2 | others
O=C1NC2c3c(Cl)sc(Cl)c3C(=O)C2O1 (stereo not drawn) | 25.1µM* | . | . | . | 3.16µM* | ? | 4.23* | 6.01* | Pol kappa inh-2=2.67*
C/C=C/C=C/C(=O)[C@@H]1[C@@H]([C@]2(C)OC(=O)C(C)=C2O)[C@H]2/C(=C(O)/C=C/C=C/C)C(=O)[C@]1(C)C(=O)C2(C)O (stereo partly drawn) | 2.82µM* | . | ? | -20.3% | 2.51µM* | 8.91µM* | 11.9* | 4.26*
CCNC(=S)NNC(=O)CCn1cc(C)cn1 | 8.2% | 10.1% | 5.8% | 16.3% | -11.9% | -0.3% | . | .
Cc1cc(-c2nnc(SCC(=O)c3ccc(Cl)cc3)o2)no1 | 22.0% | -20.6% | 4.7% | -13.3% | -0.1% | -16.5% | . | .
CN(C)c1cc2c3ccccc3n(C)c2cc1N | 50.5% | . | . | . | -21.2% | -15.1% | . | .
CCCCCCCCCCCCCCCC(=O)N[C@H](CN1CCOCC1)[C@H](O)c1ccccc1 | . | . | 0.4% | . | . | -4.1%[19.4 µM] | . | .
COCC(=O)OC1CCn2c1nc1c2C(=O)C(C)=C(NC(C)=O)C1=O (stereo not drawn) | 4.47µM* | . | . | . | 3.98µM* | -31.7% | 16.8* | 30.1*
O=C1C=C(O)c2[nH]c(=O)ccc2C1=O | 17.8µM* | . | . | . | 17.8µM* | ? | 53.2* | 47.8* | Pol kappa inh-2=23.8*
CCOc1ccc(C(=O)Nc2c(C(=O)c3ccc(OC)cc3)oc3ccccc23)cc1 | 15.4% | . | . | 2.7% | -13.7% | -23.1% | . | .
CC(=O)NC(c1cccs1)c1cc(F)c2cccnc2c1O (stereo not drawn) | 86.2% | ? | -7.5% | . | -19.8% | 1.1% | . | .
O=C(NC(=S)N1CCCCC1CO)c1cc(Br)ccc1Cl (stereo not drawn) | 20.5% | 3.5% | 3.6% | . | -22.6% | -1.6% | . | .
CN1CCc2c(sc3nc(NN)n(-c4ccc(Cl)cc4)c(=O)c23)C1 | -7.9% | . | 1.9% | -20.5% | -1.6% | -7.1% | . | .
Cc1ccc(-c2nc(CCN3C(=O)c4ccccc4C3=O)cs2)cc1 | -7.5% | 10.3% | -6.5% | 37.8% | -4.3% | -9.8% | . | .
COc1cc(/C=N/NC(=O)c2cc(-c3cccn3C)n[nH]2)cc(OC)c1OC | 3.55µM* | -13.2% | -7.3% | ? | 28.2µM* | ? | ? | 26.9* | Pol kappa inh-2=18.9*
O=C(CSc1nc2ccccc2n1CCc1ccccc1)N1CCOCC1 | 0.4% | -11.5% | -0.9% | 1.1%[57.1 µM] | -20.5% | -14.4% | . | .
O=C(CCSCCC(=O)NCc1ccco1)NCc1ccco1 | -69.1% | ? | ? | 22.4µM* | 11.2µM* | ? | 33.6* | 26.9*
O=C(CSc1nc2ccccc2c(=O)[nH]1)c1ccc(O)c(O)c1 | 12.6µM* | -4.9%[11.4 µM] | ? | 20µM* | 2.51µM* | 20µM* | ? | 30.1* | TbPGK inh=?;Pol kappa inh-2=18.9*
CCOC(=O)C(C)N1C(=O)S/C(=C\c2ccc(-c3ccccc3C(=O)O)o2)C1=O (stereo not drawn) | ? | . | 5.97µM* | 22.4µM* | 3.16µM* | -17.2% | 16.8* | 16.9* | Pol kappa inh-2=2.99*
COc1ccc2nc(NC(=O)c3nc(S(=O)(=O)Cc4ccccc4)ncc3Cl)sc2c1 | ? | . | . | 5.62µM* | ? | ? | 29.9* | 75.7*

Screens (PubChem)
